Assay [1] can be described thus: qHTS assay to identify small molecule agonists of the hypoxia (HIF-1) signaling pathway - cell viability counter screen (AID 1224844; calls by dose curve; also: nearly all actives have a fitted effect of over 50% in size; also: potency is read from the fitted curve at half-maximal effect). The method in brief: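 Cytotoxicity measured by CellTiter-Glo ATP luminescence in the wells also read for beta-lactamase signal. Cells were HRE-bla ME-180 (2,000/well, 0.5% dialyzed FBS), exposed to compounds for 17 h at 37C.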
A general note: Quantitative high-throughput screening tests each substance at several concentrations.

Assay [2] is described as follows: qHTS assay to identify small molecule agonists of H2AX (AID 1224845; active = well fitted activation curve with a large enough effect in the signal ratio in the repeat runs, not every such curve was filed as active; the % refers to the signal ratio). The method in brief: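 Wild-type CHO-K1 cells, plated overnight, exposed 3hr at 37C to 15 concentrations (0.76% DMSO final). Lysed, then HTRF anti-pH2AX (S139) cryptate and anti-H2AX-d2 antibodies, 24 hr room temperature; 665/620 nm emission read.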
A short description of assay [3]: qHTS assay to identify small molecule agonists of H2AX - cell viability counter screen (AID 1224847; calls by dose curve; also: nearly all actives have a fitted effect of over 30% in size; also: potency is read from the fitted curve at half-maximal effect; as to activity change, negative = cytotoxicity: top concentration of the series differs between compounds). The method in brief: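 Compounds tested at 15 concentrations were incubated 3 hr at 37C with wild-type CHO-K1 cells; cellular ATP-based luminescence (CellTiter-Glo) indicated viability.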
Assay [4] in a line: A CellTox Green Cytotoxicity Assay to monitor cytotoxicity in HEK293 cells - 0 hour (AID 1224869). Also: nearly all actives have a fitted effect of over 50% in size. The method in brief: (§1)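 Fluorescence from a DNA-binding dye excluded by viable cells was measured repeatedly in the same HEK293 wells (600 cells/well) during continuous compound exposure at 37 C. Each assay gives one read point: 0, 8, 16, 24, 32 or 40 h.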
Assay [5] can be described thus: qHTS RealTime-Glo MT Cell Viability Assay in HepG2 cells - 40 hour (AID 1224870). Also: nearly all actives have a fitted effect of over 50% in size. The method in brief:
(§2)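 HepG2 cells (600/well) mixed with RealTime-Glo MT reagent, settled 5 h at 37 C/5% CO2 before compound addition. Nonlytic NanoLuc luminescence from viable-cell prosubstrate reduction read repeatedly during 40 h treatment at 37 C.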

Assay [6] is described as follows: A CellTox Green Cytotoxicity Assay to monitor cytotoxicity in HEK293 cells - 40 hour (AID 1224871). Also: nearly all actives have a fitted effect of over 45% in size. The procedure, abridged: as §1
Assay [7] in a line: qHTS RealTime-Glo MT Cell Viability Assay in HEK293 cells - 16 hour (AID 1224872). Also: top concentration of the series differs between compounds; nearly all actives have a fitted effect of over 50% in size. The method in brief:
(§3)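 Quantitative high-throughput screen of the Tox21 10K library in HEK293: cells and RealTime-Glo reagents plated together, compound added at 5 h, luminescence monitored through 40 h at 37 C.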

Assay [8] in a line: qHTS RealTime-Glo MT Cell Viability Assay in HepG2 cells - 8 hour (AID 1224873). Also: nearly all actives have a fitted effect of over 55% in size. The method in brief: as §2
A short description of assay [9]: qHTS RealTime-Glo MT Cell Viability Assay in HEK293 cells - 40 hour (AID 1224874). Also: nearly all actives have a fitted effect of over 50% in size. Also: potency is read from the fitted curve at half-maximal effect. As to conditions: RealTime-Glo luminescence; max response: hits give low values. The method in brief: (§4)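 Luminescence, which tracks viable cell number through reduction of the prosubstrate to a NanoLuc substrate, was read over continuous 37 C culture. Cells (600/well) were premixed with reagent and rested 5 h before 23 nL of compound in DMSO was pinned.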

Assay [10] is described as follows: A CellTox Green Cytotoxicity Assay to monitor cytotoxicity in HEK293 cells - 24 hour (AID 1224875). Also: nearly all actives have a fitted effect of over 45% in size. The procedure, abridged:
as §1

A short description of assay [11]: A CellTox Green Cytotoxicity Assay to monitor cytotoxicity in HepG2 cells - 16 hour (AID 1224876). Also: nearly all actives have a fitted effect of over 45% in size. The procedure, abridged: (§5)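 Real-time cytotoxicity: fluorescence of a cell-impermeant cyanine dye binding DNA of dead HepG2 cells, measured repeatedly (0–40 h) during compound exposure at 37 C. Cells seeded 600/well with reagent, dosed after 5 h.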
Assay [12] in a line: qHTS RealTime-Glo MT Cell Viability Assay in HepG2 cells - 32 hour (AID 1224877). Also: nearly all actives have a fitted effect of over 55% in size. The method in brief:
(§6)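 Compound treatment began 5 h after plating HepG2 cells (600/well) with NanoLuc luciferase and prosubstrate. Plates stayed at 37 C for 40 h; luminescence was captured at six time points, 0 h through 40 h.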

Assay [13] can be described thus: A CellTox Green Cytotoxicity Assay to monitor cytotoxicity in HepG2 cells - 24 hour (AID 1224878). Also: nearly all actives have a fitted effect of over 45% in size. The procedure, abridged: as §5
A short description of assay [14]: A CellTox Green Cytotoxicity Assay to monitor cytotoxicity in HepG2 cells - 40 hour (AID 1224879). Also: nearly all actives have a fitted effect of over 40% in size. The procedure, abridged:
as §5

Assay [15] is described as follows: qHTS RealTime-Glo MT Cell Viability Assay in HEK293 cells - 0 hour (AID 1224880). The method in brief: as §4
Assay [16] is described as follows: qHTS assay to identify small molecule agonists of the estrogen related receptor (ERR) signaling pathway from Tox21 library (AID 1224849; calls by dose curve; also: nearly all actives have a fitted effect of over 15% in size). As to conditions: ERR reporter cell line, ONE-Glo luciferase, 18 h; at 92.4 µM (top of the series) unless noted. The method in brief: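 Luminescent agonist read-out (One-Glo, 30-minute room-temperature incubation) following 18-hour compound treatment at 37 C of the ERR cell line, which had been plated 6 hours before dosing.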

A short description of assay [17]: qHTS RealTime-Glo MT Cell Viability Assay in HepG2 cells - 24 hour (AID 1224867). Also: nearly all actives have a fitted effect of over 50% in size. The method in brief:
as §6

Assay [18] can be described thus: qHTS RealTime-Glo MT Cell Viability Assay in HEK293 cells - 32 hour (AID 1224868). Also: nearly all actives have a fitted effect of over 50% in size. Also: potency is read from the fitted curve at half-maximal effect. As to activity change, negative = cytotoxic: top concentration of the series differs between compounds. The method in brief: as §3
Assay [19] can be described thus: qHTS assay to identify small molecule agonists of the hypoxia (HIF-1) signaling pathway (AID 1224846; active = well fitted activation curve with a large enough effect in the signal ratio in the repeat runs, not every such curve was filed as active; the % refers to the signal ratio). The procedure, abridged: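 Compounds added to ME-180 cells carrying hypoxia-response-element beta-lactamase reporter (0.5% dialyzed FBS, 5 h preplating), 17 h at 37C; agonist activity detected by CCF4-AM B/G FRET read-out.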
Assay [20] can be described thus: qHTS assay to identify small molecule antagonists of the estrogen related receptor (ERR) signaling pathway from Tox21 library (AID 1224848). Also: nearly all actives have a fitted effect of over 50% in size. Also: potency is read from the fitted curve at half-maximal effect. The method in brief: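 Compounds dissolved in DMSO are pin-transferred onto ERR reporter cells (2,000 per well) that have settled for 6 h at 37 C. Plates then incubate 18 h at 37 C before ONE-Glo luciferase reagent and a luminescence read 30 min later.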

Values without a mark were called inactive. Records with an inconclusive call do not appear. The source made the active and inactive calls. Unless noted, calls follow the shape of the dose curve; as a rule, active = well fitted curve in the direction sought with a large enough effect in the repeat runs; inconclusive = weak or mixed curves; inactive = no such curve, though single readings can be large; an effect the other way counts as inactive or inconclusive.
% is scaled to controls: 0 for no effect and ±100 for the full control effect.

Consider `O=C(O)c1ccccc1Cl`, for which the Potency entry in assay [1], in assay [2], in assay [3], in [4], in [5] and in assay [6] was “inactive” in each case. For the same compound, the Potency result in [7], in [8], in [10], in assay [11], in [12] and in [13] was “inactive” each time. In addition, the Potency entry in assay [14] and in assay [15] was “inactive” in each case. The max response in assay [9] is -1.6%.

Take `CCCCNc1ccc(C(=O)OCCOCCOCCOCCOCCOCCOCCOCCOCCOC)cc1`: the Potency result in assay [1], in [2], in [17], in [4], in assay [5] and in assay [8] was “inactive” in each case. For the same compound, the Potency entry in assay [11], in assay [12], in assay [13], in [14] and in assay [15] was “inactive” in each case. Besides, the activity change, positive = activation in [16] was -27.3% [at 42.5 µM].

With `Nc1ccccc1S(=O)(=O)c1ccccc1`, the Potency entry in assay [1], in assay [2], in assay [3], in assay [17], in assay [18] and in assay [4] was “inactive” each time. Moreover, the Potency result in assay [5], in [6], in assay [7], in assay [8], in assay [11] and in [12] was “inactive” each time. Besides, the Potency result in [13], in assay [14] and in assay [15] was “inactive” each time. Moreover, the activity change, positive = activation in [16] was -20.8%. Moreover, the max response in assay [9] is -22.9%.

As to `Cc1ccc(C(C)OC(=O)C2(C)CCC(C(=O)O)C2(C)C)cc1` (configuration not stated), the Potency result in assay [1], in assay [2], in [3], in [17], in assay [18] and in assay [4] was “inactive” throughout. For the same compound, the Potency entry in [5], in assay [6], in assay [8], in [10], in assay [11] and in [12] was “inactive” in each case. Further, the Potency result in assay [13], in assay [14] and in assay [15] was “inactive” in each case. Further, the max response in assay [9] was 8.96%.

As to `C#C[C@]1(O)CC[C@H]2[C@@H]3CCc4cc(OC5CCCC5)ccc4[C@H]3CC[C@@]21C`, the Potency in assay [1] is 15.1 µM (active); in assay [3] it was 49.2 µM (active); in [18], 23.9 µM (active); in [9], 23.9 µM (active). Moreover, the Potency result in assay [2], in assay [4], in assay [5], in assay [10] and in [15] was “inactive” in each case.

`O=C(O)C1(C(=O)O)CCC1.[NH2-].[NH2-].[Pt+2]`: the Potency result in assay [1], in [2], in assay [18], in [4], in assay [5] and in assay [6] was “inactive” each time. For the same compound, the Potency entry in assay [7], in [8], in assay [10], in assay [12], in assay [13] and in assay [14] was “inactive” each time. Also, in [15], the Potency entry is “inactive”. For the same compound, the max response in assay [9] was -1.65%.

For the compound `OCCN1CCN(CCCN2c3ccccc3C=Cc3ccccc32)CC1`, the Potency entry in [1], in [19], in assay [3], in [17], in [18] and in assay [4] was “inactive” each time. The Potency entry in assay [5], in assay [6], in assay [7], in assay [8], in assay [12] and in [13] was “inactive” throughout. Besides, the Potency result in [14] and in assay [15] was “inactive” throughout.

In the case of `c1cc(CCCc2ccncc2)ccn1`, the Potency entry in assay [1], in assay [19], in assay [3], in [17], in assay [18] and in assay [4] was “inactive” in each case. For the same compound, the Potency entry in assay [5], in assay [6], in [10], in [11], in assay [12] and in assay [13] was “inactive” throughout. For the same compound, the Potency entry in assay [14] and in [15] was “inactive” throughout. Moreover, the activity change, positive = activation in assay [16] is -26.9%. Besides, the max response in [9] was -17.4%.

With `Nc1ccc(N)c2c1C(=O)c1ccccc1C2=O`, the Potency entry in assay [1], in assay [19], in [17], in [4], in assay [5] and in assay [6] was “inactive” each time. The Potency result in [10], in assay [11], in assay [12], in assay [13], in [14] and in [15] was “inactive” in each case. The Potency in [3] is 50.5 µM (active); in assay [20], 43.3 µM (active). Further, the activity change, positive = activation in assay [16] was -37.5%.

For the compound `CCCCCCCC#N`, the Potency result in [1], in [19], in assay [3], in assay [20], in [17] and in [18] was “inactive” throughout. The Potency result in assay [4], in assay [5], in [6], in assay [8], in assay [10] and in [11] was “inactive” each time. Also, the Potency result in [12], in assay [13], in [14] and in [15] was “inactive” throughout. In assay [16], the activity change, positive = activation is 2.85%. In addition, the max response in assay [9] is -4.16%.

Consider `CC(C)=CCC/C(C)=C/CC/C(C)=C/CO`, for which the Potency entry in assay [1], in assay [2], in [17], in assay [4], in [5] and in assay [12] was “inactive” in each case. In assay [13], the Potency entry is “inactive”.

On to `O=C(O)CNCC(=O)O`, for which the activity change, negative = cytotoxicity in assay [1] is -0.223% [at 6.97 µM]; in assay [3], -1.6% [at 14 µM]; in assay [17], 0.0678% [at 6.97 µM]; in [7], -7.32% [at 6.97 µM]; in assay [15], -1.51% [at 6.97 µM]. In addition, the activation in assay [19] is 0.217% [at 7.01 µM]. The figures for the activity change, negative = cytotoxic in assay [18], in [5] and in assay [12] were -9.97% [at 6.97 µM], 1.89% [at 6.97 µM] and 0.774% [at 6.97 µM], respectively. The cytotoxicity is -0.535% [at 6.97 µM] in assay [4] and -3.31% [at 6.97 µM] in assay [13]. Further, the cytotoxicity increase in [6] was 3.68% [at 6.97 µM]; in assay [11] it was -9.02% [at 6.97 µM]; in assay [14], -10.4% [at 6.97 µM]. Besides, in [9], the max response is -8.46%. In assay [10], the activity change was 3.54% [at 6.97 µM, hits give high values].

As for `CCOC(=O)c1cccnc1`, the Potency result in assay [1], in assay [2], in assay [18], in assay [4], in assay [5] and in assay [7] was “inactive” in each case. In addition, the Potency result in assay [8], in assay [10], in [12], in [13], in assay [14] and in assay [15] was “inactive” throughout. Further, the max response in assay [9] is 1.88%.

With `COc1cc(Cl)c(OC)cc1N`, the Potency entry in [1], in assay [19], in [3], in assay [17], in assay [18] and in assay [4] was “inactive” throughout. For the same compound, the Potency entry in assay [5], in assay [6], in [7], in assay [8], in [10] and in [11] was “inactive” each time. In addition, the Potency entry in [12], in assay [13], in [14] and in [15] was “inactive” throughout.

As for `C=C1[C@H]2CC[C@@H]3[C@H]2C(C)(C)CCC[C@]13C`, the Potency result in [1], in assay [2], in assay [18], in assay [5], in assay [6] and in [7] was “inactive” each time. Moreover, the Potency result in assay [8], in assay [10], in [11], in [12], in [13] and in assay [14] was “inactive” each time. For the same compound, the Potency result in assay [15] was “inactive”. Besides, in assay [9], the max response is -2.59%.

(Values after PubChem BioAssay (Tox21).)
